Consider 18 compounds from ChEMBL document CHEMBL3988442, “University of Dundee, Small-Polar-MMV Screening Library” (2021).

SMILES strings stand for the structures.

For this assay, the target named is T1, Methionyl-tRNA synthetase, putative (Leishmania donovani (strain BPK282A1)) (UniProt E9BF75).
T1 sequence (whole entry): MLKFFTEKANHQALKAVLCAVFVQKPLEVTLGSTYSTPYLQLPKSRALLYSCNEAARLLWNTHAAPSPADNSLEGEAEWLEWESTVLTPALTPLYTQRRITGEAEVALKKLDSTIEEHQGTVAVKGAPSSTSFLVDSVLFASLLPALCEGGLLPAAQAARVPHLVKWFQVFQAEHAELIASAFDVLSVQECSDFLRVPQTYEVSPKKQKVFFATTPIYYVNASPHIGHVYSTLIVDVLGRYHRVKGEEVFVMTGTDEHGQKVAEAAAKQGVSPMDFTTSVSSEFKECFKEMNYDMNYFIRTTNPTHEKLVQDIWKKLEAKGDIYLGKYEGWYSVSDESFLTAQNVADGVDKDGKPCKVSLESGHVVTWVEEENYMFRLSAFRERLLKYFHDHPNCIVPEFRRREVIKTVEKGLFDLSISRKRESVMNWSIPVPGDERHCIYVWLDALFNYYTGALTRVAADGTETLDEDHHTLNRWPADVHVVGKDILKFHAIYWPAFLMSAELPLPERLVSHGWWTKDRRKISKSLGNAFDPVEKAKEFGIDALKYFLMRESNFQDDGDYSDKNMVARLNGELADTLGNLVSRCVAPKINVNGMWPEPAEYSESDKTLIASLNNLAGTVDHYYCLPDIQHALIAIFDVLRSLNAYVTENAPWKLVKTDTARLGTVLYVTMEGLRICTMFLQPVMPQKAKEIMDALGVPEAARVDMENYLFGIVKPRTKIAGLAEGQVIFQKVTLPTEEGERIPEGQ
As to the kind of experiment: Leishmania donovani Methionine tRNA synthetase (LdMetRS):v7. Dose response assay. In kind it is functional. Also on record: conc 80 nM, time 150 minutes.

Take `Cc1ccnc(C2CN(Cc3ccc(-c4ccccc4C(=O)O)o3)C2)n1`: the PXC50 (BOTTOM 9.249913927, HILLSLOPE 1.102722508, MAX_EFFECT 60.83188908, TOP 100.0) is 4.12; the PXC50 (BOTTOM 9.895143899, HILLSLOPE 1.447637201, MAX_EFFECT 79.86111111, TOP 100.0) was 4.36; the PXC50 (BOTTOM 14.75237733, HILLSLOPE 1.939721289, MAX_EFFECT 72.48322148, TOP 100.0) was 4.2.

Consider `C1CCCN(CC2CCCN(Cc3noc(C4CC4)n3)C2)CC1` (centres undefined), for which the PXC50 runs as follows: (BOTTOM 4.352296135, HILLSLOPE 1.766055102, MAX_EFFECT 53.69127517, TOP 86.72954931) 4.1; (BOTTOM 8.24905968, HILLSLOPE 1.172496443, MAX_EFFECT 57.63888889, TOP 100.0) 4.05; (MAX_EFFECT 48.70017331) under 4.

For the compound `Cc1nc(-c2cc(Cl)c3c(c2)CC(CN)O3)c[nH]1` (centres undefined), the PXC50 (MAX_EFFECT 32.65306122) is under 4, the PXC50 (MAX_EFFECT 37.68115942) is under 4 and the PXC50 (MAX_EFFECT 41.5061296) was under 4.

As for `COCCCNc1nc(Nc2ccc(F)c(F)c2)nc2c1cnn2C`, the PXC50 came to 4.89 (BOTTOM 8.707474288, HILLSLOPE 1.018785888, MAX_EFFECT 82.18527316, TOP 91.55126405); 4.77 (BOTTOM 8.755992534, HILLSLOPE 0.77848464, MAX_EFFECT 80.25751073, TOP 100.0); 4.83 (BOTTOM -0.585436575, HILLSLOPE 0.774777818, MAX_EFFECT 86.07350097, TOP 105.947702).

In the case of `Cn1ncc2c(NCCO)nc(Nc3ccncc3)nc21`, the PXC50 is under 4 (MAX_EFFECT 4.449648712), under 4 (MAX_EFFECT 5.518763797) and under 4 (MAX_EFFECT -0.37037037).

Turning to `COC(=O)CNC(=O)c1cccc(C(=O)N(C)c2ccccc2)c1`, the PXC50 reads like this: (MAX_EFFECT 1.22591944) under 4; (MAX_EFFECT 1.449275362) under 4; (MAX_EFFECT -3.401360544) under 4.

As to `Cn1ncc2c(N3CCCCC3)nc(Nc3ccc(F)c(F)c3)nc21`, the PXC50 (BOTTOM 9.784183065, HILLSLOPE 1.295074552, MAX_EFFECT 52.03094778, TOP 54.78178501) was 5.24; the PXC50 (MAX_EFFECT 30.83700441) was under 4; the PXC50 (MAX_EFFECT 34.09090909) is under 4.

For `OCCNc1nc(Nc2cccc(C(F)(F)F)c2)nc2ccsc12`, the PXC50 is, setting by setting: (MAX_EFFECT 27.65957447) under 4; (MAX_EFFECT 37.44493392) under 4; (MAX_EFFECT 44.00826446) under 4.

Take `Cn1ncc2c(NCCn3cnnn3)nc(Nc3ccc(F)c(F)c3)nc21`: the PXC50 runs as follows: (BOTTOM 0.694813003, HILLSLOPE 0.766193094, MAX_EFFECT 55.16528926, TOP 100.0) 4.46; (MAX_EFFECT 43.90715667) under 4; (MAX_EFFECT 44.05286344) under 4.

For the compound `OCCNc1nc(Nc2ccc(F)c(F)c2)nc2[nH]ncc12`, the PXC50 is 5.11 (BOTTOM 3.46805435, HILLSLOPE 2.296919563, MAX_EFFECT 68.49315068, TOP 65.56498053); 5.22 (BOTTOM 8.366568489, HILLSLOPE 1.390922894, MAX_EFFECT 66.79316888, TOP 71.6605159); 5.31 (BOTTOM -5.242433447, HILLSLOPE 1.269255479, MAX_EFFECT 62.45283019, TOP 64.77487353).

With `NCC1CCN(C2CCN(c3ccc(-c4ccco4)cc3)CC2)C1` (centres undefined), the PXC50 runs as follows: (BOTTOM 4.43866672, HILLSLOPE 0.884621075, MAX_EFFECT 64.49275362, TOP 100.0) 4.31; (BOTTOM 4.60090898, HILLSLOPE 1.046241477, MAX_EFFECT 65.98639456, TOP 92.93543159) 4.34; (BOTTOM 4.64806131, HILLSLOPE 0.783599422, MAX_EFFECT 54.46584939, TOP 100.0) 4.09.

For `Cn1ncc2c(NCCO)nc(Nc3ccccc3)nc21`, the PXC50 is, setting by setting: (MAX_EFFECT 42.26415094) under 4; (MAX_EFFECT 47.32824427) under 4; (MAX_EFFECT 49.56140351) under 4.

Take `Cn1ncc2c(NCC3CCCO3)nc(Nc3ccc(F)c(F)c3)nc21` (centres undefined): the PXC50 by setting is: (BOTTOM 1.649824941, HILLSLOPE 0.742759749, MAX_EFFECT 82.45614035, TOP 99.7468185) 4.96; (BOTTOM 4.130822452, HILLSLOPE 0.904236715, MAX_EFFECT 86.03773585, TOP 94.6325805) 4.99; (BOTTOM 7.824180632, HILLSLOPE 1.170320257, MAX_EFFECT 82.95165394, TOP 90.00397209) 4.93.

In the case of `CCC(C)NC(=O)c1ccc(-c2ccco2)[nH]c1=O` (centres undefined), the PXC50 reads like this: (MAX_EFFECT 4.72854641) under 4; (MAX_EFFECT 5.442176871) under 4; (MAX_EFFECT 7.971014493) under 4.

As for `Cn1ncc2c(NCCO)nc(Nc3ccc(O)cc3)nc21`, the PXC50 by setting is: (MAX_EFFECT 7.728337237) under 4; (MAX_EFFECT 8.34914611) under 4; (MAX_EFFECT 13.02428256) under 4.

In the case of `Cn1ncc2c(NCCO)nc(NCc3cccnc3)nc21`, the PXC50 runs as follows: (MAX_EFFECT 7.969639469) under 4; (MAX_EFFECT 8.113207547) under 4; (MAX_EFFECT 12.78538813) under 4.

As to `O=C(N1CCOCC(O)C1)C1(c2ccc(Cl)cc2)CCC1` (centres undefined), the PXC50 reads like this: (MAX_EFFECT 0.0) under 4; (MAX_EFFECT -0.875656743) under 4; (MAX_EFFECT -1.449275362) under 4.

As to `OCCNc1nc(Nc2cccc(F)c2)nc2ccsc12`, the PXC50 runs as follows: (BOTTOM 3.044431964, HILLSLOPE 0.890140098, MAX_EFFECT 69.62809917, TOP 98.77893837) 4.42; (BOTTOM -0.299639933, HILLSLOPE 0.74457476, MAX_EFFECT 65.18375242, TOP 100.0) 4.37; (BOTTOM -0.909696564, HILLSLOPE 1.048927528, MAX_EFFECT 68.28193833, TOP 78.21382142) 4.73.
